Measurements published in PubChem BioAssay (EPA / NIEHS).
Some structures have more than one record in an assay (separate samples or runs), and their calls can disagree. Activity calls are given as the source filed them. How the source made its calls: active means hit-call score of the fitted dose curve at least 0.9, where 1 is the maximum; inactive means score below 0.9.

Legend:
[1] = read-out: Interleukin-1 alpha (IL1a), IL1A (gene 3552); experiment: BSK_KF3CT_IL1a: BioMAP Diversity Plus: KF3CT Assay for Interleukin-1 alpha (IL1a) Biomarker Activity (AID 2283070); details: primary human keratinocytes with fibroblasts; actives raise or lower the signal
How it was run: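 Human keratinocyte plus foreskin fibroblast primary co-culture, sampled 24 h after chemical dosing. IL-1a measured by ELISA; responses fitted bidirectionally against DMSO baseline (negative control), so gain or loss of signal both count.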

[2] = read-out: TIMP metallopeptidase inhibitor 2 (TIMP2), TIMP2 (gene 7077); experiment: BSK_KF3CT_TIMP2: BioMAP Diversity Plus: KF3CT Assay for TIMP metallopeptidase inhibitor 2 (TIMP2) Biomarker Activity (AID 2283071); details: primary human keratinocytes with fibroblasts; actives raise or lower the signal
How it was run: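 Human primary keratinocyte/foreskin fibroblast co-culture dosed with chemical and sampled at 24 h. TIMP-2 levels quantified by ELISA; bidirectional fitting against DMSO negative control as baseline.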

[3] = read-out: C-C motif chemokine 2 (Homo sapiens) (UniProt P13500); experiment: BSK_KF3CT_MCP1: BioMAP Diversity Plus: KF3CT Assay for Monocyte Chemoattractant Protein 1 (MCP1/CCL2) Biomarker Activity (AID 2283073); details: primary human keratinocytes with fibroblasts; actives raise or lower the signal
How it was run: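 ELISA read-out of MCP-1, 24 h post-dose, in primary human skin keratinocytes co-cultured with fibroblasts. Parallel SRB staining monitors cytotoxicity; changes fitted both directions relative to DMSO.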

[4] = read-out: Matrix Metallopeptidase 9 (MMP9), MMP9 (gene 4318); experiment: BSK_KF3CT_MMP9: BioMAP Diversity Plus: KF3CT Assay for Matrix Metallopeptidase 9 (MMP9) Biomarker Activity (AID 2283074); details: primary human keratinocytes with fibroblasts; actives raise or lower the signal
How it was run: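 Keratinocyte plus foreskin fibroblast human primary skin co-culture was dosed with chemical and MMP-9 was quantified by ELISA 24 h later. Bidirectional curve fitting used DMSO as negative control and activity baseline.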

[5] = read-out: urokinase plasminogen activator (uPA), PLAU (gene 5328); experiment: BSK_KF3CT_uPA: BioMAP Diversity Plus: KF3CT Assay for urokinase plasminogen activator (uPA) Biomarker Activity (AID 2283075); details: primary human keratinocytes with fibroblasts; actives raise or lower the signal
How it was run: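 Human keratinocyte plus foreskin fibroblast primary co-culture exposed to chemical for 24 h. uPA levels were quantified by ELISA, and activity was fitted bidirectionally against a DMSO negative-control baseline.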

CD40, CD40 (gene 958) [6] = experiment: BSK_LPS_CD40: BioMAP Diversity Plus: LPS Assay for CD40 Biomarker Activity (AID 2283076); details: primary human HUVEC with PBMC; actives raise or lower the signal
How it was run: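 In the LPS system of human endothelial cells with peripheral blood mononuclear cells, CD40 levels were read by ELISA 24 h post-treatment. Signal changes in either direction were fitted against the DMSO baseline, with parallel SRB protein staining.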

[7] = read-out: Interleukin-8 (IL8), CXCL8 (gene 3576); experiment: BSK_LPS_IL8: BioMAP Diversity Plus: LPS Assay for Interleukin-8 (IL8) Biomarker Activity (AID 2283078); details: primary human HUVEC with PBMC; actives raise or lower the signal
How it was run: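 ELISA read-out of IL-8 after 24 h chemical treatment of LPS-activated endothelial/PBMC human primary co-cultures. Changes either up or down relative to DMSO; overt cytotoxicity checked by sulforhodamine B staining in parallel wells.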

[8] = BSK_LPS_SRB: Viability Assessment in the BioMAP Diversity Plus: LPS Assay (AID 2283079); details: primary human HUVEC with PBMC;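 further: total protein by sulforhodamine B absorbance as a cytotoxicity measure; measured one day after compound addition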
How it was run: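 SRB viability endpoint: cells fixed with 10% TCA, stained with 0.1% SRB, read at 560 nm, 24 h post-dose. HUVEC/PBMC co-culture; signal change in either direction scored relative to DMSO.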

[9] = read-out: Interleukin-1 alpha (IL1a), IL1A (gene 3552); experiment: BSK_LPS_IL1a: BioMAP Diversity Plus: LPS Assay for Interleukin-1 alpha (IL1a) Biomarker Activity (AID 2283080); details: primary human HUVEC with PBMC; actives raise or lower the signal
How it was run: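 Readout is IL-1a level by ELISA, 24 h post-dose, fitted as gain or loss relative to DMSO. System: LPS-activated human primary co-culture of vascular endothelium and peripheral blood mononuclear cells, with parallel SRB total-protein cytotoxicity.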

[10] = read-out: Monocyte Chemoattractant Protein-1 (MCP1), CCL2 (gene 6347); experiment: BSK_LPS_MCP1: BioMAP Diversity Plus: LPS Assay for Monocyte Chemoattractant Protein-1 (MCP1) Biomarker Activity (AID 2283081); details: primary human HUVEC with PBMC; actives raise or lower the signal
How it was run: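 Secreted MCP-1 read by ELISA at 24 h post-dosing in an LPS-activated co-culture of endothelial cells with peripheral blood mononuclear cells. Fits run in both directions, DMSO as baseline; parallel SRB staining tracks overt cytotoxicity.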

[11] = BSK_LPS_PGE2: BioMAP Diversity Plus: LPS Assay for Prostaglandin E2 (PGE2) Biomarker Activity (AID 2283082); details: primary human HUVEC with PBMC; actives raise or lower the signal
How it was run: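 HUVEC plus PBMC co-culture stimulated with LPS; secreted PGE2 quantified by ELISA 24 h after chemical dosing. Activity fitted bidirectionally against DMSO as negative control and baseline; parallel SRB total-protein staining served as cytotoxicity check.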

[12] = read-out: Macrophage colony-stimulating factor (MCSF), CSF1 (gene 1435); experiment: BSK_LPS_MCSF: BioMAP Diversity Plus: LPS Assay for Macrophage colony-stimulating factor (MCSF) Biomarker Activity (AID 2283083); details: primary human HUVEC with PBMC; actives raise or lower the signal
How it was run: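 Bidirectional fitting against DMSO was applied to M-CSF levels read by ELISA at 24 h post-dose. The system pairs human umbilical vein endothelium with peripheral blood mononuclear cells; parallel SRB staining tracked cytotoxicity.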

[13] = read-out: Tissue Factor, F3 (gene 2152); experiment: BSK_LPS_TissueFactor: BioMAP Diversity Plus: LPS Assay for Tissue Factor Biomarker Activity (AID 2283084); details: primary human HUVEC with PBMC; actives raise or lower the signal
How it was run: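 Compound was added to an endothelial cell/PBMC co-culture, and after 24 h tissue factor (CD142) was read by ELISA. Gain or loss of signal was fitted against a DMSO baseline, and parallel SRB staining (560 nm) tracked overt cytotoxicity.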

[14] = read-out: Tumor necrosis factor (Homo sapiens) (UniProt P01375); experiment: BSK_LPS_TNFa: BioMAP Diversity Plus: LPS Assay for Tumour Necrosis Factor alpha (TNFa) Biomarker Activity (AID 2283085); details: primary human HUVEC with PBMC; actives raise or lower the signal
How it was run: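 Human umbilical vein endothelial cells co-cultured with PBMC were exposed to test chemical and TNFa measured by ELISA 24 h after dosing. Bidirectional curve fitting was done relative to DMSO as negative control and baseline.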

[15] = read-out: Vascular cell adhesion molecule 1 (VCAM1), VCAM1 (gene 7412); experiment: BSK_LPS_VCAM1: BioMAP Diversity Plus: LPS Assay for Vascular cell adhesion molecule 1 (VCAM1) Biomarker Activity (AID 2283086); details: primary human HUVEC with PBMC; actives raise or lower the signal
How it was run: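 Human umbilical vein endothelial cells co-cultured with peripheral blood mononuclear cells under LPS stimulation were exposed to test chemical for 24 h. VCAM-1 levels were then measured by ELISA, with bidirectional curve fitting relative to DMSO as negative control and baseline.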

CD38, CD38 (gene 952) = experiment: BSK_SAg_CD38: BioMAP Diversity Plus: SAg Assay for CD38 Biomarker Activity (AID 2283087); details: primary human HUVEC with PBMC; actives raise or lower the signal
How it was run: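 Fluorescence ELISA of cell-surface CD38 served as the read-out, with either increase or decrease fitted against DMSO controls. Cells were a human umbilical vein endothelium plus PBMC co-culture under SEB/TSST-1 stimulation, measured 24 h after dosing.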

CD40, CD40 (gene 958) [16] = experiment: BSK_SAg_CD40: BioMAP Diversity Plus: SAg Assay for CD40 Biomarker Activity (AID 2283088); details: primary human HUVEC with PBMC; actives raise or lower the signal
How it was run: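 CD40 is measured by fluorescence ELISA in an endothelial/PBMC primary human co-culture at 24 h post-dose. Fitting is bidirectional, DMSO baseline. Parallel SRB staining (560 nm) flags cytotoxicity.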

CD69, CD69 (gene 969) = experiment: BSK_SAg_CD69: BioMAP Diversity Plus: SAg Assay for CD69 Biomarker Activity (AID 2283089); details: primary human HUVEC with PBMC; actives raise or lower the signal
How it was run: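 Primary human vascular co-culture (umbilical vein endothelium with peripheral blood mononuclear cells) exposed to test chemical for 24 h. CD69 levels quantified by fluorescence ELISA; DMSO served as negative control for bidirectional fitting.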

[17] = read-out: Transforming growth factor beta 1 (TGFb1), TGFB1 (gene 7040); experiment: BSK_KF3CT_TGFb1: BioMAP Diversity Plus: KF3CT Assay for Transforming growth factor beta 1 (TGFb1) Biomarker Activity (AID 2283072); details: primary human keratinocytes with fibroblasts; actives raise or lower the signal
How it was run: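 Human keratinocyte plus foreskin fibroblast primary co-culture, dosed with chemical for 24 h. TGF-b1 quantified by ELISA. Activity fitted bidirectionally against DMSO negative control as baseline.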

[18] = read-out: E-selectin (Homo sapiens) (UniProt P16581); experiment: BSK_LPS_Eselectin: BioMAP Diversity Plus: LPS Assay for Eselectin Biomarker Activity (AID 2283077); details: primary human HUVEC with PBMC; actives raise or lower the signal
How it was run: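 E-selectin ELISA on LPS-stimulated endothelial cell/PBMC co-cultures, read 24 h post-treatment; gains and losses fitted against DMSO. Parallel SRB staining (0.1% SRB after 10% TCA fixation, 560 nm) flags overt cytotoxicity.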

Sequence of Tumor necrosis factor (Homo sapiens) (P01375 whole entry, looked up): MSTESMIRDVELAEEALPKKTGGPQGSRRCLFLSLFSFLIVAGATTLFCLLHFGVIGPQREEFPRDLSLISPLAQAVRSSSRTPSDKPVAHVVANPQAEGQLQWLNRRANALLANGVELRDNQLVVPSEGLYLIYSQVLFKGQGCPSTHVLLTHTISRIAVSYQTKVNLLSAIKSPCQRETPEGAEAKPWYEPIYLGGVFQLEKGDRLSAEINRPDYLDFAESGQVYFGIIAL
Sequence of E-selectin (Homo sapiens) (P16581 whole entry, looked up): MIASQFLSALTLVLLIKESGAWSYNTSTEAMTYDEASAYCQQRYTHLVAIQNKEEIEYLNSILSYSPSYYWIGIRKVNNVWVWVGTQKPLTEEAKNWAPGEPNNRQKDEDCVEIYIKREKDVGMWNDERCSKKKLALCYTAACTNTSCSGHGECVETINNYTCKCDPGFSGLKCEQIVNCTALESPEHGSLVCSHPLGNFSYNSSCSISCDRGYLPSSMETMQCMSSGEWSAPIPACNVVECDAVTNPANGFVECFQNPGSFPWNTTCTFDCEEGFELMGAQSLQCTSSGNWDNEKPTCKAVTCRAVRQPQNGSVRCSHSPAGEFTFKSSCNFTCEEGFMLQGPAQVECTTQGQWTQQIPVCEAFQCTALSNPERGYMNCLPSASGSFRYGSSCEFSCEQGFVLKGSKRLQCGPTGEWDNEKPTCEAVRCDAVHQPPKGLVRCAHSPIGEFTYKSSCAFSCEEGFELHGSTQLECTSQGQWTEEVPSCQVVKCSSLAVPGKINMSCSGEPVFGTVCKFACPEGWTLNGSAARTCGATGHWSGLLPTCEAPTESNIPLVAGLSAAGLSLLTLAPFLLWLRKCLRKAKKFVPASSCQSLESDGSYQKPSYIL

## CC(O)C(F)(F)C(F)(F)F (stereo not given)
[1]
  outcome: inactive
[2]
  outcome: inactive
[3]
  outcome: inactive
[4]
  outcome: inactive
[5]
  outcome: inactive
CD40, CD40 (gene 958) [6]
  outcome: inactive
[7]
  outcome: inactive
[8]
  outcome: inactive
[9]
  outcome: inactive
[10]
  outcome: inactive
[11]
  outcome: inactive
[12]
  outcome: inactive
[13]
  AC50: 5.95 µM (active)
  outcome: inactive
[14]
  outcome: inactive
[15]
  outcome: inactive
CD38, CD38 (gene 952)
  outcome: inactive
CD40, CD40 (gene 958) [16]
  outcome: inactive
CD69, CD69 (gene 969)
  outcome: inactive

## CCOS(=O)(=O)OCC
[1]
  outcome: inactive
[17]
  outcome: inactive
[3]
  outcome: inactive
[4]
  outcome: inactive
[5]
  outcome: inactive
CD40, CD40 (gene 958) [6]
  outcome: inactive
[18]
  outcome: inactive
[7]
  outcome: inactive
[8]
  outcome: inactive
[9]
  outcome: inactive
[10]
  outcome: inactive
[11]
  outcome: inactive
[12]
  outcome: inactive
[13]
  outcome: inactive
[14]
  outcome: inactive
[15]
  outcome: inactive
CD38, CD38 (gene 952)
  outcome: inactive
CD40, CD40 (gene 958) [16]
  outcome: inactive

## OCC1CO1 (stereo not given)
[1]
  outcome: inactive
[17]
  outcome: inactive
[3]
  outcome: inactive
[4]
  outcome: inactive
[5]
  outcome: inactive
CD40, CD40 (gene 958) [6]
  outcome: inactive
[18]
  outcome: inactive
[7]
  outcome: inactive
[8]
  outcome: inactive
[9]
  outcome: inactive
[10]
  outcome: inactive
[11]
  outcome: inactive
[12]
  outcome: inactive
[13]
  outcome: inactive
[14]
  outcome: inactive
[15]
  outcome: inactive
CD38, CD38 (gene 952)
  outcome: inactive
CD40, CD40 (gene 958) [16]
  outcome: inactive
